This note sets out measurements from the supplement of paper PMC7724964.

Holding throughout (test): phage ELISA signal ratio (GST-PRM binding over GST background); higher = stronger binding of peptide-phage to the PRM
Test [1] concerns the target T1, WDR74 1-387 WD40 (domain begin residue: 1, domain end residue: 387), Q6RFH5.
T1 chain: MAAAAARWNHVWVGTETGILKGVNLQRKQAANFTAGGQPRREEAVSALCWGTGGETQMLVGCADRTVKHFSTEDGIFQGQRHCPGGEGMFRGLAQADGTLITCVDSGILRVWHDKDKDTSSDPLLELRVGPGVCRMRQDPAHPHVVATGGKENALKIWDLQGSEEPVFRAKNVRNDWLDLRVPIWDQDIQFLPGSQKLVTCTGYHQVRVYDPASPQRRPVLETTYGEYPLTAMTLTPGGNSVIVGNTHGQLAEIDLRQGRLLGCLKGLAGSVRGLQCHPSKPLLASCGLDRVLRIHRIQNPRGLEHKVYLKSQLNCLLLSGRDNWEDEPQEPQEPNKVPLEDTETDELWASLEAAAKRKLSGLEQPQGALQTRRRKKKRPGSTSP
The procedure, abridged:
(§1)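 Five rounds of selection were carried out against human peptide recognition domains fused to the C-terminus of glutathione S-transferase (GST) and expressed in 96-well plates. The M13 phage library presented randomized hexadecapeptides, cysteine-free and glycine-flanked, on the gene-8 major coat protein. For each value, the phage ELISA signal on the GST-domain fusion was divided by the signal on GST alone.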

Test [2] addresses T2, YWHAG 1-247 14-3-3 (domain begin residue: 1, domain end residue: 247), P61981.
T2 chain: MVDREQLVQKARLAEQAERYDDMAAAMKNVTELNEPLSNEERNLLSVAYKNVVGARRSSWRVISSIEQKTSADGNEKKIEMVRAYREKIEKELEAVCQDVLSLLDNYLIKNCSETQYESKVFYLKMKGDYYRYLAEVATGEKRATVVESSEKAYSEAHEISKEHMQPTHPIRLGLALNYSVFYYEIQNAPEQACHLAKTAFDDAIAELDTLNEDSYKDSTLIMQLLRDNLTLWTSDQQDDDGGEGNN
In outline: as §1

The target in test [3] is T3, YWHAE 1-255 14-3-3 (domain begin residue: 1, domain end residue: 255), P62258.
T3 chain: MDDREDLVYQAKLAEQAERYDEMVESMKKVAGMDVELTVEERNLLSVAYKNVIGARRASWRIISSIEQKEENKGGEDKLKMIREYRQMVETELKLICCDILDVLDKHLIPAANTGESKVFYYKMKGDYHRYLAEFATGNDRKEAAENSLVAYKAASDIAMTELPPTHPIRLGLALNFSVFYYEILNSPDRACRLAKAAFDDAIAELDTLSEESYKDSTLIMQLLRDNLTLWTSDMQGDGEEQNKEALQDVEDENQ
In outline:
as §1

Test [4] deals with T4, YWHAH 2-246 14-3-3 (domain begin residue: 2, domain end residue: 246), Q04917.
T4 chain: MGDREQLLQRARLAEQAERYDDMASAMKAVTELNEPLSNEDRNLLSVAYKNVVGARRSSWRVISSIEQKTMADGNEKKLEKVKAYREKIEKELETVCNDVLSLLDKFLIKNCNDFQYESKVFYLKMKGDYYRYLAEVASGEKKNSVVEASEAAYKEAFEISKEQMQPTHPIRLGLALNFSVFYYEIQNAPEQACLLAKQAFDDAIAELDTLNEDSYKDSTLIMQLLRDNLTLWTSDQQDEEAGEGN
In outline:
as §1

The target of test [5] is T5, YWHAB 1-246 14-3-3 (domain begin residue: 1, domain end residue: 246), P31946.
T5 chain: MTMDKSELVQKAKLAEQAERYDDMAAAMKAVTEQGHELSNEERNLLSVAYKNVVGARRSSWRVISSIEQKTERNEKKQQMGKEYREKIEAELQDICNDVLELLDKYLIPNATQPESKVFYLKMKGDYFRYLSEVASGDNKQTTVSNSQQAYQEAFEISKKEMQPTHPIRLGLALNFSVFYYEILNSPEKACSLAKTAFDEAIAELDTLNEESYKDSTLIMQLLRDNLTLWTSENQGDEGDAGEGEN
The procedure, abridged:
as §1

In test [6] the target is T6, YWHAZ 1-245 14-3-3 (domain begin residue: 1, domain end residue: 245), P63104.
T6 chain: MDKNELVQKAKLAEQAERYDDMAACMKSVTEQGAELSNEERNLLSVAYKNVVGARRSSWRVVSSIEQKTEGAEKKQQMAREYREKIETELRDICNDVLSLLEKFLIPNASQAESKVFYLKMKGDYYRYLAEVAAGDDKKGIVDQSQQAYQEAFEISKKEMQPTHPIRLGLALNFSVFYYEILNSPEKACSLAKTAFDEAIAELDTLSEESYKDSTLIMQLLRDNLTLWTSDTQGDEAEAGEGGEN
In outline: as §1

The target in test [7] is T7, ZGPAT 120-268 zf-CCCH+TUDOR (domain begin residue: 120, domain end residue: 268), Q8N5A5.
T7 chain: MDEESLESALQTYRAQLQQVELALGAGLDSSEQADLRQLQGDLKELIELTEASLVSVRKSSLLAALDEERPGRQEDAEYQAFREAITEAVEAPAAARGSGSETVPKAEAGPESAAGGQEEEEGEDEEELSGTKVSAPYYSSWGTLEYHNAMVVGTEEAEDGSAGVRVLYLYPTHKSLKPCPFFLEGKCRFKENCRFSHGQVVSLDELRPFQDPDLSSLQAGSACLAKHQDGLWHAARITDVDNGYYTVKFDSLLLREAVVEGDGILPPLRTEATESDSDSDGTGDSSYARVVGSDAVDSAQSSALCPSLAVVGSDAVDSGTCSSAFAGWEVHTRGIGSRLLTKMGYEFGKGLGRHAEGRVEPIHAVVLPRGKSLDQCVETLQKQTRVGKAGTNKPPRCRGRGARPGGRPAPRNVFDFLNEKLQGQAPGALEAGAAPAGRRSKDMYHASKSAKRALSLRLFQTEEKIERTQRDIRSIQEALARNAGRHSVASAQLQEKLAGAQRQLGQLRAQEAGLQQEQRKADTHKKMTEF
The procedure, abridged:
as §1

For the molecule DWFSSIIEAERQPVAD, in test [1], the “phage ELISA signal ratio” value was 5.4. For the molecule PSPQPWWTDWHAEWVN, the “phage ELISA signal ratio” value in test [2] amounted to 16.1. Take YMQNLDTQWMLWLQGP: the “phage ELISA signal ratio” value in test [3] amounted to 9.78.

For the molecule SLEWLDLAQWTDPHQR, the “phage ELISA signal ratio” value in test [4] turned out to be 19.8. With MDWLDLAGQESLFPLW, the “phage ELISA signal ratio” value in test [4] is 17.1. Take HKMEPWYTDWHADFLM: the “phage ELISA signal ratio” value in test [5] came to 9.61. As to HPPWWEPWHVEFLLQD, the “phage ELISA signal ratio” value in test [5] was determined as 22.7. Consider VKSYYTTWHVQWLMDW, for which the “phage ELISA signal ratio” value in test [6] was determined as 6.31. Regarding GDVSNLSEAMELWRSW, the “phage ELISA signal ratio” value in test [4] was found to be 17.6.

As for FDSYWEAAFDQLQMAE, the “phage ELISA signal ratio” value in test [1] came to 7.17. As for PALSDVWDSIPLEFAW, the “phage ELISA signal ratio” value in test [1] is 6.43. Still for that read-out and setting: as for DFMSDMFLQQLDTVGL, the figure is 7.8. With GLHQLDWLDLADIYPK, the “phage ELISA signal ratio” value in test [4] amounted to 18.7. Turning to VEYLDLANFDPMAGKW, the “phage ELISA signal ratio” value in test [4] was 26.2.

As to PQSLQEAMVVWQTWSG, the “phage ELISA signal ratio” value in test [2] stood at 21.6. On to EWSVWDHVPRDWQTVG, for which the “phage ELISA signal ratio” value in test [3] came to 17.7. Turning to DYMSTLFDSIPTHVST, the “phage ELISA signal ratio” value in test [7] came to 8.28. As for EPHMLYDMWREWVTAD, in test [7], the “phage ELISA signal ratio” value is 3.14. For HQQGDDWVIAEIPPFR, the “phage ELISA signal ratio” value in test [2] was 19.8. With VVFSDYWVDWHVEYMG, the “phage ELISA signal ratio” value in test [5] was determined as 11.9.

With EHPHYWTPWHVDYMLR, in test [6], the “phage ELISA signal ratio” value turned out to be 4.41.

As for RPAWMDSATWLMIQEW, in test [5], the “phage ELISA signal ratio” value is 22. Regarding SQAMDLNAGWPWDIVM, the “phage ELISA signal ratio” value in test [7] amounted to 8.17. Same read-out and setting: the figure for DYMSQLWDHMSVDIYP is 5.82.

For the molecule QNIEFVWWHKEWLENQ, the “phage ELISA signal ratio” value came to 15.1 in test [5] and 6.38 in test [6]. As to DMWSQWEEWNAVMPWE, the “phage ELISA signal ratio” value in test [1] is 9.73.

MPEYWVDWHMEYVQEM: in test [6], the “phage ELISA signal ratio” value worked out at 28.1. As to WEAIWDDMLTVQMPMA, the “phage ELISA signal ratio” value in test [1] came to 5. Regarding VWPMPQTWAEWQDLLA, the “phage ELISA signal ratio” value in test [5] is 17.7. On to LEWLDLAQWHGGENSR, for which, in test [4], the “phage ELISA signal ratio” value was 21.
